Most compounds without a hit are left out; they make up all but 1.2% or so of the library.
gsp ag: gsp mutant agonism; gsp mutant cells, cAMP HTRF, 30 min; Potency, µM (titrated, usually from 76.9 µM), for inactives: top-dose activation (cAMP increase), usual class: activators; 340,000 tested, 0.13% active; active = well fitted activation curve with a large enough effect; inconclusive = small, poorly fitted or top-dose-only effect, or another doubt; inactive = no such curve, though single readings can be large or run the other way; cell line not stated here;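 note: phosphodiesterase inhibitor Ro 20-1724 added with compounds to block cAMP breakdown; potency is the fitted concentration of half-maximal effect; nearly all actives have a fitted effect of over 60% in size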
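Cells in DMEM/10% FBS with G418 were pretreated with compounds in DMSO plus […] (300 uM stock) for 30 min at 37C. cAMP was measured by HTRF (cAMP-d2 plus anti-cAMP antibody-K) after 30 min at room temperature.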
gsp antag: antagonists of gsp mutant (McCune-Albright syndrome); AID 624288; gsp-mutant cells, cAMP HTRF, 30 min; 340,000 tested, 0.4% active; Potency, µM (series often up to 76.9 µM), for inactives: at the highest dose activity change, negative = inhibition, hits mostly inhibitors; calls by dose curve; cell line not stated here;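 note: intracellular cAMP measured with PDE inhibitor Ro 20-1724 present during compound exposure; potency is the fitted concentration of half-maximal effect; % is set by controls: 0 for no effect and ±100 for the full control effect; nearly all actives have a fitted effect of over 65% in size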
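G418-selected cells were plated in DMEM/10% FBS for 16-24 h at 37C, then treated with compounds plus the PDE inhibitor […] (300 uM solution added) for 30 min at 37C. Intracellular cAMP was measured by HTRF after 30 min lysis at room temperature.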
RXFP1 antagonist: RXFP1 (human) relaxin receptor antagonism. Q9HBX9. HEK293-RXFP1, relaxin-stimulated cAMP HTRF, 30 min; hits give low values. activity change, negative = inhibition, % at 57.5 µM. 350,000 tested, 0.59% active. AID 1259400;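 active = activity change of -60% or lower, but not beyond a set lower limit; inconclusive = change between -60% and -40%, or beyond the set limit; inactive = change above -40%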; note: % is set by controls: 0 for no effect and ±100 for the full control effect
Target sequence (Q9HBX9 whole entry, looked up): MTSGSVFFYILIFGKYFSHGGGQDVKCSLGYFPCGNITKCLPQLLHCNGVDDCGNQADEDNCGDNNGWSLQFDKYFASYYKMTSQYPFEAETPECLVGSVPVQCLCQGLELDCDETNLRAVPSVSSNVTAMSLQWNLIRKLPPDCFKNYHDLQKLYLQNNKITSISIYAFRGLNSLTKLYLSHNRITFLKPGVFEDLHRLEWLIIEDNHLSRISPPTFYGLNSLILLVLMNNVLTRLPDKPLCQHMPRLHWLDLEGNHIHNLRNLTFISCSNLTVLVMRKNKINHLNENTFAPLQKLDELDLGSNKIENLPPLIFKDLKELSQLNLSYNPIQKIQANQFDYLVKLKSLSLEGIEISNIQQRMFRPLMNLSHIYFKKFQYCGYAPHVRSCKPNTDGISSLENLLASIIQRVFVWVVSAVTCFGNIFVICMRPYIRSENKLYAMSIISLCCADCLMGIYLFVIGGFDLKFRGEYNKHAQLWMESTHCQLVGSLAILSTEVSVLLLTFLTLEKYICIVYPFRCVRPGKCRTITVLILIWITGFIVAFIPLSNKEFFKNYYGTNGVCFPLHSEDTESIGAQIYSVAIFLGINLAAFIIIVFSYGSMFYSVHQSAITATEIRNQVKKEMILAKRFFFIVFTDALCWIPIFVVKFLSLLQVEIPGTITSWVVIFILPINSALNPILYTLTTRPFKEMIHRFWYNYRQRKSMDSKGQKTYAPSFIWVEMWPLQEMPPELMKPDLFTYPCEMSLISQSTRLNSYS
RXFP1 agonist: RXFP1 (human) receptor agonism; Q9HBX9; HEK293T-RXFP1 cAMP TR-FRET, 30 min; response scale: percent of porcine relaxin response, buffer zero; Potency, µM (top dose mostly 57.5 µM), inactives show top-dose activation, usual class: activators; 370,000 tested, 0.3% active; active = well fitted activation curve with a large enough effect; inconclusive = small, poorly fitted or top-dose-only effect; note: potency is the fitted concentration of half-maximal effect; % is set by controls: 0 for no effect and ±100 for the full control effect; nearly all actives have a fitted effect of over 60% in size
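HEK293T cells stably expressing RXFP1 were pretreated with the PDE4 inhibitor Ro 20174, exposed to compounds for 30 min at 37C, lysed, and cAMP was read by TR-FRET. Data normalized to buffer (basal) and 29 nM porcine relaxin (100%).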
pAkt inh: inhibitors of Akt phosphorylation; Neuro2A IGF-stimulated pAkt S473 HTRF, 20 min; hits give low values; activity change, % for hits at 50 µM; 360,000 tested, 0.32% active; AID 651550; in the data active = activity change below about -80%; inconclusive = mostly about -51% to -80%; note: % is set by controls: 0 for no effect and ±100 for the full control effect
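Neuro2A cells in DMEM with 0.5% FBS, overnight at 37 deg C, given compound at single 50 µM final, then IGF (6 nM final) for 20 min at 37 deg C. Lysed; phospho-Akt Ser473 by HTRF after 24 h, 665/615 ratio.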
* hit, by the source's call; [ ] = another dose, or the depositor's remark.

Screening Cc1c(C(=O)NCCc2ccc(Cl)cc2)sc2nc3n(c(=O)c12)CCCC3 returned RXFP1 antagonist -11 and RXFP1 agonist 12%.
For O=C1Nc2ccccc2/C1=C/C(=O)c1cccs1 the results were gsp ag -15%, gsp antag 24%, RXFP1 antagonist inconclusive, RXFP1 agonist -2% and pAkt inh inactive.
Screening S=c1[nH]c2cnc(Cl)nc2[nH]1 returned gsp ag inconclusive, gsp antag 4%, RXFP1 antagonist -2 and pAkt inh inactive.
O=C(CN(Cc1ccco1)C(=O)CNS(=O)(=O)c1ccccc1)NCc1ccccc1 was read as gsp ag -28%, gsp antag -20%, RXFP1 antagonist -1, RXFP1 agonist -2% and pAkt inh -120%*.
For CCOC(=O)c1cccc(NC(=O)CSc2ncc3c(n2)-c2ccc(Cl)cc2N(Cc2ccccc2)S3(=O)=O)c1 the results were RXFP1 agonist 32µM*.
CSc1cccc(NC(=O)C2CCCN(C(=O)c3cnn(-c4ccc(F)cc4)c3-n3cccc3)C2)c1 (centres undefined) was read as RXFP1 antagonist -3 and RXFP1 agonist 0%.
CC(C)(C)C(=O)NC(=S)NNC(=O)C(c1ccccc1)c1ccccc1 was read as gsp ag -3%, gsp antag -1%, RXFP1 antagonist -94*, RXFP1 agonist 0% and pAkt inh inactive.
COc1ccc(NC(=O)CN2CCC(C(=O)c3ccc(C)cc3)CC2)c(OC)c1 was read as gsp ag inconclusive, gsp antag -25%, RXFP1 antagonist -9, RXFP1 agonist 2% and pAkt inh inactive.
COc1ccccc1N1CCN(C(=S)Nc2ccc(S(=O)(=O)N3CCOCC3)cc2)CC1 was read as gsp ag 4%[15.4 µM], gsp antag 32µM*, RXFP1 antagonist -5, RXFP1 agonist 2% and pAkt inh inactive.
CCOC(=O)c1sc(NC(C)=O)c(C(=O)OCC)c1C was read as gsp ag 10%, gsp antag 15%, RXFP1 antagonist 13, RXFP1 agonist 3% and pAkt inh inactive.
For O=C(O)CCSCCC(=O)O the results were gsp ag -4%, gsp antag 20%, RXFP1 antagonist -4, RXFP1 agonist 3% and pAkt inh -106%*.
`O=C(O)c1ccc(C[n+]2c(-c3ccccc3)csc2Nc2ccccc2)cc1` gave gsp ag -16%, gsp antag -21%, RXFP1 antagonist -5, RXFP1 agonist -1% and pAkt inh inactive.
`O=C(C=Cc1cccc(Cl)c1)c1ccccc1` gave gsp ag inconclusive, gsp antag 1%, RXFP1 antagonist -62* and pAkt inh inactive.
`CCOC(=O)C1CCN(c2c(C(=O)c3ccc(C)cc3)cnc3ccc(F)cc23)CC1` gave RXFP1 agonist 0%.
`Cc1ccc(N2C(=O)C3C4C=CC(C4)C3C2=O)cc1` (centres undefined) gave gsp ag 14%, gsp antag 12%, RXFP1 antagonist 3, RXFP1 agonist 1% and pAkt inh inactive.
Screening C=C(C)C(=O)OCC(O)CO (centres undefined) returned RXFP1 antagonist 10.
Screening Brc1ccc(-c2ccc(/C=N/Nc3nc(N4CCOCC4)nc(N4CCOCC4)n3)o2)cc1 returned gsp ag 4%, gsp antag 20µM*, RXFP1 antagonist -4, RXFP1 agonist 1% and pAkt inh inactive.
CCOC(=O)c1sc(=NC(=O)c2ccc(S(=O)(=O)N(C)c3ccccc3)cc2)n(C)c1C was read as gsp ag 6%, gsp antag -4%, RXFP1 antagonist 3, RXFP1 agonist 4µM* and pAkt inh inactive.
c1ccc(CC(Nc2ccccn2)c2ccccc2)cc1 (centres undefined) was read as gsp ag -4%[15.4 µM], gsp antag -2%, RXFP1 antagonist -60*, RXFP1 agonist 0% and pAkt inh inactive.
Screening Cc1ccccc1CNC(=O)Nc1ccc2c(c1)N(C)C(=O)c1ccccc1S2 returned RXFP1 antagonist -39 and RXFP1 agonist 0%.
For c1ccc2c(c1)ncn2CCCOc1ccc2c(c1)CCC2 the results were gsp ag -18%, gsp antag 28µM*, RXFP1 antagonist 12, RXFP1 agonist 1% and pAkt inh inactive.
Screening Cc1cc(C)c(S(=O)(=O)N2CCN(C(=O)c3c(C)nn(-c4ccccc4)c3Cl)CC2)c(C)c1 returned gsp ag -5%, gsp antag 25µM*, RXFP1 antagonist -15 and pAkt inh inactive.
Screening CSc1nccn1CC(=O)Nc1ccc(F)cc1 returned gsp ag 1%, gsp antag 4%, RXFP1 antagonist -4, RXFP1 agonist 0% and pAkt inh -114%*.
C=CCNCCOCCOc1ccc(Cl)cc1C(C)(C)C was read as gsp ag inconclusive, gsp antag 7%, RXFP1 antagonist -15, RXFP1 agonist 0% and pAkt inh inactive.
Screening NC(=S)N/N=C\c1ccc(-c2cccc(Cl)c2Cl)o1 returned gsp ag -5%, gsp antag -6%, RXFP1 antagonist -28, RXFP1 agonist -2% and pAkt inh -122%*.
Screening CCOc1ccccc1N(CC)C(=O)c1cc2c(=O)n(CC)c3ccccc3c2s1 returned RXFP1 agonist -1%.
Screening S=c1[nH]nc(C2CCCCC2)n1/N=C/c1ccccc1Cl returned gsp ag 27%[15.4 µM], gsp antag 40µM*, RXFP1 antagonist -37, RXFP1 agonist -3% and pAkt inh inactive.
Screening COc1ccccc1N1C(=O)CCC1(C#N)c1ccccc1 (centres undefined) returned gsp ag -34%, gsp antag 7%, RXFP1 antagonist 8, RXFP1 agonist 1% and pAkt inh -107%*.
For O=C1C(Cl)=C(NC(=O)c2ccccc2)C(=O)C(Cl)=C1NC(=O)c1ccccc1 the results were gsp ag 6%[15.4 µM], gsp antag inconclusive, RXFP1 antagonist -105*, RXFP1 agonist -4% and pAkt inh inactive.
For COc1ccc(-c2csc(NC(=O)CSCc3c(C)noc3C)n2)cc1OC the results were gsp ag -7%, gsp antag inconclusive, RXFP1 antagonist -31, RXFP1 agonist -2% and pAkt inh inactive.
For CC(C)Cc1ccc(C(C)CC2=CCC(CN(C)C)C2=O)cc1 (centres undefined) the results were gsp ag 10%, gsp antag -7%, RXFP1 antagonist -83* and pAkt inh inactive.
For COc1ccc2[nH]c3c(N4CCN(Cc5ccc6c(c5)OCO6)CC4)ncnc3c2c1 the results were gsp ag 11%, gsp antag 40µM*, RXFP1 antagonist -17, RXFP1 agonist 2% and pAkt inh inactive.

Bioassay records from PubChem BioAssay.
